A selection: hits, their analogues and other compounds. The true share with any hit is near 12%.
L3MBTL1 block: inhibitors of human L3MBTL1. AlphaScreen L3MBTL1–H3K9me1 peptide binding. Q9Y468. hit rate 0.66% among 230,000. Potency, µM (doses to about 57.1 µM), for the others: at the top dose activity, negative = inhibition, hits mostly inhibitors. AID 485360; note: % is set by controls: 0 for no effect and ±100 for the full control effect; nearly all actives have a fitted effect of over 60% in size
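AlphaScreen assay: L3MBTL1 (50 nM final) was preincubated 30 min at room temperature with biotinylated H3(1-15)K9me1 peptide (75 nM final), then 30 min with library compounds; streptavidin donor and nickel chelate acceptor beads (10 ug/mL final) added, 30 min dark.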
JMJD2A Tudor: JMJD2A Tudor domain (human) inhibition; O75164; AlphaScreen JMJD2A-Tudor / H3K4me3 peptide binding; Potency, µM (highest dose often 114 µM), inactives show top-dose activity change, negative = inhibition, hits mostly inhibitors; hit rate 4.4% among 390,000; AID 504339; note: % is set by controls: 0 for no effect and ±100 for the full control effect; nearly all actives have a fitted effect of over 50% in size
HP1b chromo inh: blocks HP1-beta chromodomain binding to methylated histone tails. AID 540317. Potency, µM (titrated, usually from 114 µM), without a hit: at the top dose activity change, negative = inhibition, usual class: inhibitors. hit rate 0.56% among 390,000. P83916. AlphaScreen HP1-beta / biotin-H3K9me3 peptide binding; note: nearly all actives have a fitted effect of over 70% in size
Target sequence (P83916 whole entry, looked up): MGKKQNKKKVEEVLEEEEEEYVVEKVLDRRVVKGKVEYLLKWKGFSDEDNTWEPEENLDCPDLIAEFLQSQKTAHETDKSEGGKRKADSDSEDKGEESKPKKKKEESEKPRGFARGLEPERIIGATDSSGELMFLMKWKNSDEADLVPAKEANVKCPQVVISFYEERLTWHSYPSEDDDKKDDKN
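HP1-beta protein (50 nM final) preincubated 30 min at room temperature with biotinylated H3(1-18)K9me3 peptide (50 nM) in PBS pH 7.4, 0.01% Tween-20, then compound added for 30 min. AlphaScreen streptavidin donor/nickel chelate acceptor beads (10 ug/mL final), 30 min dark, luminescence read.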
BAZ2B block: blocks human BAZ2B; Q9UIF8; AlphaScreen BAZ2B-H3K14Ac peptide displacement; Potency, µM (titrated, usually from 114 µM), for inactives: top-dose activity change, negative = inhibition, hits mostly inhibitors; hit rate 4.4% among 360,000; AID 504333; note: % is set by controls: 0 for no effect and ±100 for the full control effect; nearly all actives have a fitted effect of over 60% in size
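BAZ2B 50 nM plus b-H3(5-23)K14Ac 50 nM, PBS pH 7.4/0.01% Tween-20, 30 min RT; compound added (max 110 uM), 30 min RT; streptavidin donor/Ni-chelate acceptor beads 10 ug/mL final, 20 min dark; AlphaScreen read.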
Sfp PPTase inh: blocks B. subtilis Sfp PPTase activity; Q9F4F7; Potency, µM, for inactives: largest response in the series, negative = inhibition, usual class: inhibitors; Biochemical Sfp PPTase activity, qHTS; hit rate 3.5% among 310,000; AID 1490;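 note: the enzyme is Sfp with the accession as filed and its product quenches rhodamine fluorescence; 0% = enzyme reaction without inhibitor and -100% = no enzyme wells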
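With Hepes-Na pH 7.6 buffer containing 10 mM MgCl2, Sfp (15 nM) modified BHQ-2-YbbR (12.5 uM) using rhodamine-CoA (5 uM). Two reads 30 minutes apart at 525/598 nm yielded each well's rate.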
G9a inh: inhibitors of human histone lysine methyltransferase G9a. Q96KQ7. AID 504332. Potency, µM (series often up to 102 µM), for the others: at the top dose activity, negative = inhibition, usual class: inhibitors. G9a H3K9 monomethylation, AlphaScreen, 2 h. hit rate 8.8% among 350,000; note: % is set by controls: 0 for no effect and ±100 for the full control effect; nearly all actives have a fitted effect of over 75% in size
Target sequence (Q96KQ7 913-1193 limits assumed): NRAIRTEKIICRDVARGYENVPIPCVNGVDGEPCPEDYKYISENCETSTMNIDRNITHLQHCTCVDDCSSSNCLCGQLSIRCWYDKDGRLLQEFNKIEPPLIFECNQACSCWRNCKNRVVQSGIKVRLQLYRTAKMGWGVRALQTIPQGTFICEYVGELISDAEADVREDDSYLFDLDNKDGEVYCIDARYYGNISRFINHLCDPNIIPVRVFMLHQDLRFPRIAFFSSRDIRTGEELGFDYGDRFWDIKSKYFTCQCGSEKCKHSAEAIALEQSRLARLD
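Methyltransferase reactions run at room temperature for 2 h (20 nM enzyme, 500 nM biotin-H3K9 peptide, 20 uM SAM) after a 15 min compound preincubation; product detected by AlphaScreen beads and anti-H3K9me1 antibody.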
* hit, by the source's call; ? = inconclusive; / = not tested or not shown; ! = not confirmed by another sample; [ ] = remark or other dose. Calls come from the whole dose curve; as a rule, active = well fitted curve in the direction sought with a large enough effect; inconclusive = small, poorly fitted or top-dose-only effect, or another doubt; inactive = no such curve, though single readings can be large; an effect the other way counts as inactive or inconclusive. Potency is the fitted concentration of half-maximal effect.

SMILES	L3MBTL1 block	JMJD2A Tudor	HP1b chromo inh	BAZ2B block	Sfp PPTase inh	G9a inh
NC(=S)n1[nH]c(-c2ccc([N+](=O)[O-])cc2)c(N=Nc2cccc([N+](=O)[O-])c2)c1=O	?	45µM*	?	40µM*	-41%	11µM*
Cc1ccc(NC(=O)CSc2nc3ccccc3n2CC(=O)N2CCC(C)CC2)cc1C	/	-26%	34%	-14%	/	3%[59 µM]
O=C(O)c1ccc(Cl)c(S(=O)(=O)Nc2ccc(S(=O)(=O)N3CCCC3)cc2)c1	-1%	-16%	25%	/	/	/
Cc1cccc(-c2nsc(SCC(=O)NCC3CCCO3)n2)c1 (stereo not given)	-6%	-2%	-10%	-15%	?	18µM*
CCN1CCN(Cc2ccc(NC(=O)c3ccc(C)c(NC(=O)C(=O)c4c[nH]c5ccccc45)c3)cc2C(F)(F)F)CC1	-16%	40µM*	?	13µM*	50µM*	50µM*
Cc1cc(-c2ccc(F)cc2)nc2cc(C(N)=O)nn12	/	-27%	-2%	-7%	-23%	56µM*
CCCNS(=O)(=O)c1cc(CN2C(=O)c3cccnc3C2=O)ccc1OC	/	89µM*	8%	?	10%	-8%
COc1ccc(-n2ccn(CC(=O)Nc3ccc(C)cc3C)c(=O)c2=O)cc1	/	-8%	29%	-4%	/	-8%[59 µM]
CC1CCN(C(c2ccc(N(C)C)cc2)c2nnnn2Cc2ccccc2)CC1 (stereo not given)	-4%	50µM*	?	18µM*	10%	16µM*
CCOc1ccc2[nH]c(C)cc(=O)c2c1	5%	-7%	60%	-4%	-10%	11%[59 µM]
Cc1ccccc1SCC(=O)OCC(=O)NCCNC(=O)COC(=O)CSc1ccccc1C	9%	-9%	37%	-13%	/	50µM*
COc1ccc(N2CCN(C(=O)COC(=O)CCS(=O)(=O)c3ccc(C)cc3)CC2)cc1	-5%	-10%	-10%	-17%	/	40µM*
COc1ccccc1C(=O)N(c1ccc(C)cc1)S(=O)(=O)c1ccc(Cl)cc1	/	-19%	20%	0%	/	4%[59 µM]
COC(=O)c1ccc(NC(=O)c2c(-c3ccccc3)c(-c3ccccc3)nn(C)c2=O)cc1	/	-20%	3%	-19%	/	?
CC1CCCCN1Cc1ccc(N(C)C)cc1 (stereo not given)	-7%	-17%	4%	10%	9%	-36%
CCOC(=O)c1c(C)[nH]c(C(=O)OC)c1CCC(=O)OC	/	-15%	4%	?	-4%	-39%[12.7 µM]
NC(=S)NNc1cccc2cccnc12	?	10µM*	-16%	25µM*	3.2µM*	18µM*
C=CCc1ccccc1OCCSc1nc2ccc([N+](=O)[O-])cc2s1	-12%	-31%	-10%	-38%	-3%	20µM*
CCn1c2ccccc2c2cc(CN3CCN(S(=O)(=O)CC)CC3)ccc21	-10%	/	/	20µM*	?	11µM*
COc1cccc(-n2c(=O)c3cc(OC)c(OC)cc3n(CC(=O)Nc3cc(C)[nH]n3)c2=O)c1	-11%	-18%	34%	50µM*	23%	?
Cc1nc2sccn2c1-c1csc(NCc2ccccc2)n1	-8%	63µM*	?	?	-16%	?
COC(=O)C1=C(C)N(Cc2ccccc2)[C@]23O[C@](C(=O)OC)(C(=O)N2C1c1ccccc1)C1CCCC(=O)C13 (stereo not given in full)	/	/	/	/	12%	/
CC(C)C[C@H](NC(=O)c1ccc(NCc2cnc[nH]2)cc1-c1cccc2ccccc12)C(=O)O	/	/	/	/	12%	/
COc1ccc(S(=O)(=O)Nc2cc3c(C(C)=O)c(C)oc3c3ccccc23)cc1	/	-21%[57.1 µM]	-8%	?	45µM*	-2%[12.7 µM]
CCCc1ccc(S(=O)(=O)N2CCN(C(C)C(=O)NC3CCCC3)CC2)cc1 (stereo not given)	3%	-4%	49%	-3%	/	-18%
SMILES	L3MBTL1 block	JMJD2A Tudor	HP1b chromo inh	BAZ2B block	Sfp PPTase inh	G9a inh
O=P(O)(O)OP(=O)(O)O	/	/	/	/	15%	?
CCn1ccc2cc(S(=O)(=O)N3CCCN(C(=O)NCC(C)C)CC3)ccc21	/	-2%	24%[57 µM]	5%	/	5%[59 µM]
COc1cc([N+](=O)[O-])cc(/C=N/NC(=O)C(C)Nc2cccc3ccccc23)c1O (stereo not given)	-19%	?	-29%	45µM*	4%	45µM*
CCn1c(SCc2nc(-c3ccccc3)no2)nnc1-c1ccco1	2%	-25%	13%	-6%	79µM*	?
CCCNC(=O)c1ccc(-c2nc3ccccc3s2)s1	/	-24%	21%	4.5µM*	-13%	22%
O=C(Nc1cccc(C(=O)N2CCCC2)c1)C1CCCCC1	/	-15%	16%	/	/	/
CC(C)C(=O)Nc1ccc2nc(SCC(=O)N3CCc4ccccc43)sc2c1	/	-23%	34%	-4%	/	-5%[59 µM]
COc1cccc(C2=Nc3cccc4cccc(c34)N2)c1	-11%	50µM*	?	40µM*	-17%	16µM*
Cc1ccc(-c2nc(CS(=O)CC(=O)NCCN3CCCCC3C)c(C)o2)cc1 (stereo not given)	/	-15%	11%[57 µM]	0%	19%	14%
Cc1nc2ccc(S(=O)(=O)N(C)CC(=O)NCc3ccc(N(C)C)cc3)cc2s1	/	?	-25%	?	14%	50µM*
O=[N+]([O-])c1ccc(NC(=S)N2CCc3ccccc32)cc1	/	?	-16%	?	-1%	35µM*
COc1ccc(-c2noc(-c3nnn(-c4cc(C)ccc4C)c3N)n2)cc1	/	-16%	17%	-13%	/	5%[59 µM]
Cc1c(C)c2c(OCC(=O)O)cc3c(c2oc1=O)CCC(C)(C)O3	/	-1%	58%	-17%	15%	14%
CCOc1ccc(NC(=O)NCCn2nnc3cc(S(=O)(=O)N(C)C)ccc32)cc1	/	1%	32%	-1%	/	28%[59 µM]
O=c1c(O)c(-c2ccc(O)cc2O)oc2cc(O)cc(O)c12	?	/	/	50µM*	4%	40µM*!
CC(C)(C)c1ccc(OCC(O)CN2CCc3ccccc3C2)cc1 (stereo not given)	/	-12%	81%	/	/	/
CC(=O)N1CCC(N(C(=O)Nc2ccc(C)c(C)c2)C2CCCC2)CC1	3%	-7%	25%	8%	16%	?
CCOC(=O)Cc1csc(NC(=O)c2cccc(OC)c2)n1	/	-4%	34%	4%	8%	-8%[59 µM]
